Unmarked numbers belong to inactive results. Inconclusive results are not listed. Activity calls are given as the source filed them. Unless noted, calls come from the whole dose curve; as a rule, active = well fitted curve in either direction with a large enough effect (not every such curve was filed as active); inconclusive = small, poorly fitted or top-dose-only effect, or another doubt; inactive = flat fitted curve, though single readings scatter.
Columns and labels:
[1] = biological target: Lysosomal acid glucosylceramidase (Homo sapiens) (UniProt P04062); test: Glucocerebrosidase-p2 (AID 348; in the data active = potency below about 10 µM; note: potency is the fitted concentration of half-maximal effect); conditions: purified GBA, blue fluorogenic substrate, 40 min
Method in brief: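 Compounds titrated from 0.6 nM upwards against 0.2 nM enzyme in pH 5.9 citric acid/KH2PO4, taurocholate, tween-20; blue fluorogenic substrate 80 uM, 40 min room temperature, stopped and read Ex 365/Em 440 for AC50.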

[2] = AP1 Signaling Pathway (AID 357); conditions: ME-180 AP-1-bla reporter, EGF-induced, beta-lactamase ratio, 5 h; at 7.69 µM (top of the series) unless noted;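 note: ME-180 reporter cells stimulated with EGF at its EC50 level; % is set by controls: 0 for no effect and ±100 for the full control effect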
Method in brief: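 Titration-series screen for positive or negative modulators of EC50 EGF-induced signaling in ME-180 cells carrying an AP-1-driven beta-lactamase reporter. After 5 hours at 37 degrees Celsius, CCF4 460nm/530nm emission ratio gave %Activity; AC50 values derived.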

[3] = NFAT Signaling Pathway (AID 444); conditions: Jurkat NFAT-bla M1, carbachol, beta-lactamase ratio, 5 h; at 7.69 µM (top of the series) unless noted;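 note: carbachol stimulus at about its EC50 of 1 µM final; % is set by controls: 0 for no effect and ±100 for the full control effect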
Method in brief: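 Jurkat cells with NFAT-driven β-lactamase reporter and co-expressed M1 receptor, stimulated with carbachol (final 1 uM, ~EC50), compound titration, 5 h at 37 °C. CCF4 loaded 1 h at RT; 460/530 nm ratio gave %activity and AC50.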

[4] = Stat Signaling Pathway (AID 446); conditions: ME-180 SIE beta-lactamase reporter, IL-6 stimulated, 5 h; at 7.69 µM (top of the series) unless noted;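 note: ME-180 cervical cancer cells given 40 pM IL-6 alongside compound; SIE-controlled beta-lactamase reporter measured as 460/530 nm FRET emission ratio; % is set by controls: 0 for no effect and ±100 for the full control effect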
Method in brief: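 Reporter line: ME-180 cervical carcinoma, SIE-beta-lactamase. Treatment: compound with 40 pM IL-6, 5 hrs, 37 C, in low-serum OPTI-MEM with 10 mM HEPES pH 7.3. Detection: 460/530 nm fluorescence.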

[5] = biological target: Glucocorticoid receptor (Homo sapiens) (UniProt P04150); test: GR-EFC Redistribution (AID 451; calls by dose curve; note: potency is the fitted concentration of half-maximal effect); conditions: CHO-K1 GR-EFC translocation, beta-gal luminescence, 2 h
Method in brief: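 CHO-K1 cells expressing nuclear EA and GR-ED fragments of b-gal; compounds titrated up to 46 uM final, 2 h at 37 C. GR nuclear translocation read as complemented b-gal luminescence after 1 h RT detection.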

[6] = biological target: Mitogen-activated protein kinase 10 (Mus musculus) (UniProt Q61831); test: JNK3 AlphaScreen Assay (AID 530); conditions: JNK3 lysate, c-Jun phosphorylation; series mostly up to 57.1 µM;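 note: kinase came from lysate of stimulated human HepG2 cells; signal reports phosphorylation of biotinylated GST-cJun 1-79 at Ser73 with 10 µM ATP; % is set by controls: 0 for no effect and ±100 for the full control effect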
Method in brief: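 qHTS format: compounds tested as titrations against IL-1beta/TNF-alpha-activated HepG2 lysate JNK3 with biotin-GST-cJun substrate and 10 uM ATP at room temperature. Loss of anti-phospho-cJun AlphaScreen signal indicates inhibition.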

[7] = biological target: 3',5'-cyclic-AMP phosphodiesterase 4B (Homo sapiens) (UniProt Q07343); test: qHTS Assay for Inhibitors of PDE-IV (AID 607; active = well fitted activation curve with a large enough effect in the main read-out, with a control signal flat, not every such curve was filed as active; note: % of control where 0% means no effect); conditions: HEK293 ACTOne CNG channel cells, membrane potential fluorescence; series mostly up to 22.9 µM
Method in brief: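 Cell-based read-out of cAMP via a modified cyclic nucleotide-gated channel and membrane potential dye (535/590 nm) in HEK293 cells expressing PDE4 endogenously. Compounds tested up to 22.9 uM final; 100 uM RO 20-1724 reference.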

[8] = Primary qHTS for small molecule stabilizers of the endoplasmic reticulum resident proteome: Secreted ER Calcium Modulated Protein (SERCaMP) assay (AID 1508630; active = well fitted curve in the direction sought with a large enough effect; an effect the other way counts as inactive or inconclusive; note: % is set by controls: 0 for no effect and ±100 for the full control effect); conditions: SH-SY5Y GLuc-SERCaMP (Gaussia luciferase released on ER calcium loss) secretion, thapsigargin, luminescence; series mostly up to 38.4 µM
Method in brief: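 GLuc-SERCaMP-expressing SH-SY5Y cells, pretreated 16 h with compound, are challenged with thapsigargin to empty ER calcium stores; after 4 h, coelenterazine is added directly to the medium and luminescence is imaged.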

[9] = biological target: Cytochrome P450 3A4 (Homo sapiens) (UniProt P08684); test: qHTS Assay for Inhibitors and Substrates of Cytochrome P450 3A4 (AID 884; active = well fitted curve in the direction sought with a large enough effect; an effect the other way counts as inactive or inconclusive; note: nearly all actives have a fitted effect of over 50% in size; note: potency is the fitted concentration of half-maximal effect); conditions: recombinant CYP3A4, Luciferin-PPXE luminescence; series mostly up to 57.1 µM
Method in brief: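 20 nM human CYP3A4 with 25 uM Luciferin-PPXE (at KM) in 200 mM KPO4, preincubated 10 min with compound; NADPH regeneration started a 60 min RT reaction. Luciferin detected by luminescence, normalized to 57 uM ketoconazole as full inhibition.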

[10] = biological target: Cytochrome P450 3A4 (Homo sapiens) (UniProt P08684); test: qHTS Assay for Activators of Cytochrome P450 3A4 (AID 885; active = well fitted curve in the direction sought with a large enough effect; an effect the other way counts as inactive or inconclusive; note: nearly all actives have a fitted effect of over 65% in size; note: potency is the fitted concentration of half-maximal effect); conditions: recombinant CYP3A4, Luciferin-PPXE luminescence, 60 min; series mostly up to 57.1 µM
Method in brief: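 Signal was normalized against complete inhibition by 57 uM ketoconazole. The reaction used 20nM CYP3A4 with 25uM Luciferin-PPXE, 10-min compound preincubation and a 60-min NADPH-supported step at RT.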

[11] = biological target: Cytochrome P450 2D6 (Homo sapiens) (UniProt P10635); test: qHTS Assay for Inhibitors and Substrates of Cytochrome P450 2D6 (AID 891; active = well fitted curve in the direction sought with a large enough effect; an effect the other way counts as inactive or inconclusive; note: potency is the fitted concentration of half-maximal effect; nearly all actives have a fitted effect of over 60% in size); conditions: recombinant CYP2D6, luciferin-ME EGE luminescence; series mostly up to 57.1 µM
Method in brief: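 Human CYP2D6 (5 nM) with 30 uM Luciferin-ME EGE (at Km) in 100 mM KPO4, compound preincubated 10 min, then NADPH regeneration system for 60 min at room temperature. Luciferin read by luminescence; normalized to 1.43 uM quinidine.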

Chain of Lysosomal acid glucosylceramidase (Homo sapiens) (P04062 whole entry, looked up): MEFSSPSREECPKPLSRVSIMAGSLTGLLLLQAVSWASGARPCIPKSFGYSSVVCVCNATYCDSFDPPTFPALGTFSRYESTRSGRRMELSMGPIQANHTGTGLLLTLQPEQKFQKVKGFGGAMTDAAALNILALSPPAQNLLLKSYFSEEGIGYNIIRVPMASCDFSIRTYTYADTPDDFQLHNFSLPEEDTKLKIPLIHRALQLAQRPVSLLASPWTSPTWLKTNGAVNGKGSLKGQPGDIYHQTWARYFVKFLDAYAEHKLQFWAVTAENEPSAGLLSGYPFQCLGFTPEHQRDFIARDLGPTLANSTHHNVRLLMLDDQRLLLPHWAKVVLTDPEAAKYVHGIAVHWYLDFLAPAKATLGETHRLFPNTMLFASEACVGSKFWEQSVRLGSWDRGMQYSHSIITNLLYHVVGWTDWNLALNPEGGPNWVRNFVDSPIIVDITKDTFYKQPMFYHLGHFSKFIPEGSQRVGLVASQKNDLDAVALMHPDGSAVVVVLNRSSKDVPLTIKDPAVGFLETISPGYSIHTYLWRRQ
Chain of Glucocorticoid receptor (Homo sapiens) (P04150 whole entry, looked up, the tested form may be a part): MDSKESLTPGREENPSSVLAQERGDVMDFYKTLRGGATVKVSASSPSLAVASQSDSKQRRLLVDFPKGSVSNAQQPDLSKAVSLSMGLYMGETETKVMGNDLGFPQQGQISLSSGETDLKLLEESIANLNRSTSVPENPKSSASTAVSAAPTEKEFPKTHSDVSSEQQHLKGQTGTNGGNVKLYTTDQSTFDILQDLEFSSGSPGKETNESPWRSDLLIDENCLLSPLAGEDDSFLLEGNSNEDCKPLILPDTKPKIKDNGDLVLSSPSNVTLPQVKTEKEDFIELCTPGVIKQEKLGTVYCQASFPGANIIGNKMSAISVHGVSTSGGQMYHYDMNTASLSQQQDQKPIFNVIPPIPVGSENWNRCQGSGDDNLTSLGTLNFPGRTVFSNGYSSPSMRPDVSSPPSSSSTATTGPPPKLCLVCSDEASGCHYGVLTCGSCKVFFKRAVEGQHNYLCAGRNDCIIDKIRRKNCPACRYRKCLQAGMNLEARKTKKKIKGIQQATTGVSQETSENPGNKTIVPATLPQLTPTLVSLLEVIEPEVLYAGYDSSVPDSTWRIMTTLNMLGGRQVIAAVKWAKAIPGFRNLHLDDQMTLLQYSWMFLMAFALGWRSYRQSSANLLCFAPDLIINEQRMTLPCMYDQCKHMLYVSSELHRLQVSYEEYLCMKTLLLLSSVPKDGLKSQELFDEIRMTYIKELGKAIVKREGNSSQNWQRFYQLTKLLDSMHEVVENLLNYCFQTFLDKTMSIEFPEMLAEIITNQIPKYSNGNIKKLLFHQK
Chain of Cytochrome P450 3A4 (Homo sapiens) (P08684 whole entry, looked up): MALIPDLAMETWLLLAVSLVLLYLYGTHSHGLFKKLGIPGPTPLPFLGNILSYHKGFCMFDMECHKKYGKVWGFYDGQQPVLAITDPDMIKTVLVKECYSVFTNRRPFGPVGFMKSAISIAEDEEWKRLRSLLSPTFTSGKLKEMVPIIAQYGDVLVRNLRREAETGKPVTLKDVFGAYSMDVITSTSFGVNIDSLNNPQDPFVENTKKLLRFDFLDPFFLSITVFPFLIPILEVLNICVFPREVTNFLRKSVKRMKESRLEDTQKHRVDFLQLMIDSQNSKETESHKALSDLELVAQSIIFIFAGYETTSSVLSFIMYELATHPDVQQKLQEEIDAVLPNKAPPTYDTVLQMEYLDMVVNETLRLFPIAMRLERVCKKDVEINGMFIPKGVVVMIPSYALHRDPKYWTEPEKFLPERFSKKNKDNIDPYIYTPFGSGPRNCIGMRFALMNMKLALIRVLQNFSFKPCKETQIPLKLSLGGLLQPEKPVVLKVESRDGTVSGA
Chain of 3',5'-cyclic-AMP phosphodiesterase 4B (Homo sapiens) (Q07343 whole entry, looked up): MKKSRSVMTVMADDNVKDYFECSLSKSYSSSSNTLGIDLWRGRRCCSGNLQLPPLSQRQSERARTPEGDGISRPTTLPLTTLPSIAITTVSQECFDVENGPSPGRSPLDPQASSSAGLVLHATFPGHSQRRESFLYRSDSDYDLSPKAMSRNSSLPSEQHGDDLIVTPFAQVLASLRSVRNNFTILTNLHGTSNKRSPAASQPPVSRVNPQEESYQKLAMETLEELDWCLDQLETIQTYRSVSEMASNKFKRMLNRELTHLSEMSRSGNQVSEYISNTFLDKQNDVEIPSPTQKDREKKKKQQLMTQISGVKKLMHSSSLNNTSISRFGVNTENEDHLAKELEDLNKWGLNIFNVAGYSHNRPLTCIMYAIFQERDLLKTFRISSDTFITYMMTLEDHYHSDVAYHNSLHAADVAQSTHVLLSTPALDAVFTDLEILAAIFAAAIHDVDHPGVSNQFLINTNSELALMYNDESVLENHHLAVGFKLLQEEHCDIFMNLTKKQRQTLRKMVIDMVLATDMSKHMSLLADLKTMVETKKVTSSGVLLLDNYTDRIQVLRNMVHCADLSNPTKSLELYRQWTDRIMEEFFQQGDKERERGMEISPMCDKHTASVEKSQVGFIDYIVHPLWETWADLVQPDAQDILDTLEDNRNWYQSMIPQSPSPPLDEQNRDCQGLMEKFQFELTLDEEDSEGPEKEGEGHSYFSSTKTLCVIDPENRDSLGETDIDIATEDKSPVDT
Chain of Cytochrome P450 2D6 (Homo sapiens) (P10635 whole entry, looked up): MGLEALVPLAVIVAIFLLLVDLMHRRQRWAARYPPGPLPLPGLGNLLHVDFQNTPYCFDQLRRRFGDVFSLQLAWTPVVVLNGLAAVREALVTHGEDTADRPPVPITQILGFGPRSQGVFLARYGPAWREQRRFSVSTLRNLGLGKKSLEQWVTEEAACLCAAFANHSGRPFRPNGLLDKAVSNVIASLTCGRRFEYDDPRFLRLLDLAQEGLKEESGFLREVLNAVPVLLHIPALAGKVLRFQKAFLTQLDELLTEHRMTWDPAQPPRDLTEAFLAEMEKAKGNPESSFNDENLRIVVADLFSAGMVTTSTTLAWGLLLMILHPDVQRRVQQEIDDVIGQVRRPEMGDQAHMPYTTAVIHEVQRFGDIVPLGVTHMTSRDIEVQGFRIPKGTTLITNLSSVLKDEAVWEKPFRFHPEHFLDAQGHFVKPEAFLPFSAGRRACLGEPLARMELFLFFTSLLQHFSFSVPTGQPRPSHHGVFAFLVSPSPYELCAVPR

Structure (SMILES)	Potency [1]	activity change, negative = inhibition [2]	activity change, negative = inhibition [3]	activity, negative = inhibition [4]	Potency [5]	Potency [6]	Potency [7]	outcome [8]	Potency [9]	Potency [10]	Potency [11]
CS(=O)(=O)N1CCC2(CCCN(Cc3cc(C(F)(F)F)cc(C(F)(F)F)c3)C2)CC1	> 11.4 µM	20%	-14.4%	5.1%	> 46 µM	inactive	inactive	inactive			
O=C(c1csnn1)N1CCC[C@@]2(CCN(c3ccccc3)C2)C1	> 11.4 µM	-5.43%	-8.4%	-7.17%	> 46 µM	inactive	inactive	inactive			
CC(=O)N1CCC2(CC1)CCN(C(=O)Nc1cccc(C#N)c1)CC2	> 11.4 µM	4.49%	8.82%	3.47%	> 46 µM	inactive	inactive	inactive			
O=S(=O)(c1ccccc1)N1CCC2(CCCN(C(c3ccccc3)c3ccccc3)C2)CC1	> 11.4 µM	-2.18%	-9.54%	-3.12%	> 46 µM	inactive	inactive	inactive	2 µM (active)	inactive	0.501 µM (active)
N#Cc1ccc(CN2CC3(CCN(C(=O)c4csnn4)CC3)C2)cc1	> 11.4 µM	-0.499%	-22.3%	5.17%	> 46 µM	inactive	inactive	inactive			
Cc1noc(C)c1C(=O)N1CCC2(CCCN(c3ccccn3)C2)CC1	> 11.4 µM	-4.45%	-10.8%	-8.83%	> 46 µM	inactive	inactive	inactive		inactive	
COC(=O)N1CCC[C@@]2(CCN(Cc3nccs3)C2)C1	> 11.4 µM	1.72%	14.9%	-4.13%		inactive	inactive	inactive			
O=C(c1cccc(F)c1)N1CCC2(CC1)CN(c1ccccc1)C2	> 11.4 µM	-0.575%	6.14%	-1.57%	> 46 µM	inactive	inactive	inactive	inactive	7.94 µM (active)	
COc1ccc(C(=O)N2CCC3(CCCN(C(=O)NC(C)C)C3)CC2)cc1	> 11.4 µM	-3.27%	2.69%	0.47%	> 46 µM	inactive	inactive	inactive			
O=C(c1csnn1)N1CCC[C@@]2(CCN(c3cccc(-c4ccccc4)c3)C2)C1	> 11.4 µM	-28.1%	12.1%	6.22%	> 46 µM	inactive	inactive	inactive			
COc1ccc(NC(=O)N2CCCC3(CCN(C(=O)c4ccc(OC)cc4)CC3)C2)cc1	> 11.4 µM	-11.4%	0.394%	-3.96%	> 46 µM	inactive	inactive	inactive		inactive	
COc1ccc(C(=O)N2CCC[C@@]3(CCN(C)C3)C2)cc1	> 11.4 µM	10.5%	-2.06%	1.69%	> 46 µM	inactive	inactive	inactive			
O=C(Nc1ccccc1)N1CCC2(CCNCC2)CC1	> 11.4 µM	-1.92%	-7.88%	10.8%	> 46 µM	inactive	inactive	inactive			
O=S(=O)(c1ccccc1)N1CCC2(CCN(c3ccccc3)CC2)CC1	> 11.4 µM	6.91%	-1.26%	-14.2%	> 46 µM	inactive	inactive	inactive		inactive	
COCC(=O)N1CCC2(CCCN(c3ccccn3)C2)CC1	> 11.4 µM	0.674%	-15.3%	11.7%	> 46 µM	inactive	inactive	inactive			
COc1ccc(C(=O)N2CCC3(CCCN(c4ccccn4)C3)CC2)cc1	> 11.4 µM	-4.8%	-8.78%	-3.02%	> 46 µM	inactive	inactive	inactive			
O=C(Nc1ccccc1)N1CCCC2(CCN(C(=O)c3csnn3)CC2)C1	> 11.4 µM	-9.89%	-7.97%	-7.07%	> 46 µM	inactive	inactive	inactive		inactive	

Source: PubChem BioAssay (NCATS)
